Bioassay records from PubChem.
PrPC surface inh = inhibitors of human cell surface prion protein PrPC, primary screen, cell-based, TR-FRET; Major prion protein (Homo sapiens), P04156; TR-FRET read-out; inhibition, % at 13.8 µM; 370,000 tested, 0.43% active; AID 720596, 2013; in the data active = inhibition above about 24%; note: 0% = median of the test wells and 100% = reference compound wells
DUSP3 inh = VHR1 phosphatase inhibitors, primary screen, biochemical, absorbance, uHTS; recombinant VHR phosphatase, pNPP absorbance; 290,000 tested, 0.52% active; inhibition, % at 13.3 µM; in the data active = inhibition above about 50%
Target sequence (P51452 whole entry, looked up): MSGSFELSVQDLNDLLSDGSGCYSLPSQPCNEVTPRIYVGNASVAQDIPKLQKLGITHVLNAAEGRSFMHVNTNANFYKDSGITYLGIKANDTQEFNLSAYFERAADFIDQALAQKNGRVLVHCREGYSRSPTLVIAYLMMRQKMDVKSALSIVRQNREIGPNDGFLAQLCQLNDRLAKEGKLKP
PfHsp40 rescue = rescue of yeast from PfHsp40 toxicity, primary screen, S. cerevisiae, ATP luminescence; S. cerevisiae expressing PfHsp40, growth rescue; growth rescue, % at 12.5 µM; 340,000 tested, 0.68% active; AID 504582, 2011; in the data active = growth rescue above about 28%, passing the limit was not always enough;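 note: yeast W303a lacking pdr1 and pdr3 grown in galactose medium; growth measured after three days at 30 °C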
PrP UTR inh = inhibition of PrP 5' UTR reporter expression. inhibition, % (concentration not given with the values). cell-based PrP 5' UTR mRNA reporter, plate reader. 340,000 tested, 0.35% active; in the data active = inhibition above about 52%; note: 0 = median of the neutral control wells
BJeLR viability = MLPCN primary cell-based screen for lethality selective to Ras in HRASV12 cells; inhibition, % (no concentration beside the values); 300,000 tested, 0.17% active; BJeLR (HRASV12) viability, CellTiter-Glo ATP luminescence, 48 h; in the data active = inhibition above about 50%
MazF activator = activators of E. coli MazEF toxin-antitoxin RNase, primary screen, biochemical, fluorescence, uHTS | activation, % at 20 µM | 350,000 tested, 0.32% active | Endoribonuclease toxin MazF (Escherichia coli (strain K12)), P0AE70 | FAM/BHQ RNA-DNA oligo cleavage fluorescence, 5 h; in the data active = activation above about 50%
Target sequence (P0AE70 whole entry, looked up): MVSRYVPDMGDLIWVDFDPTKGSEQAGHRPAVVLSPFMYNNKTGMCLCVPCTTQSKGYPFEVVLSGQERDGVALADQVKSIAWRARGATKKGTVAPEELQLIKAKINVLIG
* hit, by the source's call; x = no result shown. Hits are enriched below; roughly 2.1% of the tested compounds scored in any of these assays.

SMILES	PrPC surface inh	DUSP3 inh	PfHsp40 rescue	PrP UTR inh	BJeLR viability	MazF activator
NC1=NC2(CCCCC2)N(c2ccc(F)cc2)C(N)=N1	-1	53*	-1	-27	1	7
O=C(CCc1ccccc1)Nc1ccc(NC(=O)c2ccco2)nc1	1	13	0	-46	10	618*
Cc1ccccc1CNS(=O)(=O)c1csc(C(N)=O)c1	-7	56*	-1	-4	-8	-15
CCNC(=O)N(CC)C[C@H]1N[C@@](C)(C(=O)OC)[C@H]2C(=O)N(C)C(=O)[C@@H]12	5	x	0	-4	x	-7
COc1ccc(-c2ccc3n2Cc2cnnn2-c2ccccc2-3)cc1	-10	x	137*	-34	x	0
O=C(Nc1cccc(-c2nc3ccccc3s2)c1)c1cc(=O)c2ccccc2o1	-3	-2	-1	-24	-16	-14
CN(C)CCNC(=S)Nc1ccc(-c2nc3ccccc3[nH]2)cc1	-6	11	0	-74	7	5
CSc1ccccc1NC(=O)Nc1cccc(Cl)c1	17	17	1	-19	1	119*
COc1ccc(-c2cc3ncc(C(C)=O)c(C)n3n2)cc1	0	22	53*	-85	-3	-26
CCCCCCCCCCOC(=O)Cn1c(COc2cccc(C)c2)[n+](C)c2ccccc21	10	0	213*	-10	3	-113
NC(=O)c1ccc(NCCc2ccccc2)c([N+](=O)[O-])c1	-36	-7	1	-10	2	1
O=C1CN(CC(=O)N2CCCCC2)c2ccccc2O1	-3	19	125*	-45	1	-13
COc1ccc(C(=O)/C=C/C(=O)N(CC(=O)NC2CCCCC2)Cc2ccccc2OC)c(O)c1	-3	38	1	-21	51*	7
CCN(CC)C(=O)Cn1cc(C(=O)C(=O)N2CCCc3ccccc32)c2ccccc21	-3	-16	1	-20	x	17
CC(Sc1nc2ccccc2c(=O)n1CC1CCCO1)C(=O)Nc1ccc(S(N)(=O)=O)cc1 (configuration not stated)	1	x	2	2	-4	-1
Cc1c(C(=O)N2CC(C)OC(C)C2)[nH]c2ccc(Br)cc12 (configuration not stated)	28*	-5	2	-25	-1	9
Oc1ccc(Cl)cc1C1=Nc2ccccc2N=C(c2ccco2)C1	-2	-4	-1	-13	-2	113*
COCCN(Cc1nc(-c2ccc(-c3ccccc3)cc2)oc1C)C(C)C	-2	-3	0	-45	4	5
COc1cccc2oc3cc(C#CC4(O)CCCCC4)ccc3c(=O)c12	-3	29	8	-23	2	21
CC1CCCN(C(=O)CN(C)S(=O)(=O)c2ccc3c(c2)c(=O)n(C)c(=O)n3C)C1 (configuration not stated)	-2	12	1	-20	13	-3
CC(=O)Nc1cccc(C(=O)/C=C/c2ccc(N(C)C)cc2)c1	-2	-4	0	-50	4	145*
CC(C)CNC(=S)NNC(=O)c1csc2c1CCC(C)C2 (configuration not stated)	9	48	4	x	4	-3
Cc1cc(NC(=O)c2ccc(NS(=O)(=O)c3ccccc3)cc2)no1	3	x	x	x	x	x
Cc1cccc(NC(=O)NNC(=O)c2ccc3ccccc3c2O)c1	6	1	58*	-30	8	3
CCN(CC)S(=O)(=O)c1ccc(Cl)c(NC(=O)c2cc(Cl)ccc2Cl)c1	0	-4	0	-15	2	54*
SMILES	PrPC surface inh	DUSP3 inh	PfHsp40 rescue	PrP UTR inh	BJeLR viability	MazF activator
COc1ccc(CCNC(=O)Nc2nnc([C@H]3C[C@H](O)[C@@H](CO)O3)s2)cc1OC	4	x	x	x	x	x
O=C(c1cc(-c2cccs2)nc2ccccc12)N1CCN(c2ccccc2)CC1	-4	22	0	-22	4	-9
Oc1ccc(/C=N/Nc2ccc(C(F)(F)F)cn2)c(O)c1	-4	5	421*	-9	17	x
Cc1ccc(S(=O)(=O)N2C[C@H]3[C@H]4C(=O)N(C)C(=O)[C@H]4CC(=O)[C@H]3[C@@H]2c2ccccc2Cl)cc1	-3	x	x	x	x	x
CCCc1[nH]nc2c1C(c1ccc(O)c(OC)c1)C(C#N)=C(N)O2 (configuration not stated)	-6	14	0	-16	-9	53*
Cc1ccnc(SCc2cc(=O)c(OC(=O)c3ccc(S(=O)(=O)N4CCCC4)cc3)co2)n1	5	4	1	21	5	1
CCC(CC)C(=O)N(C)c1c(C)nc2c(OCc3cc(Cl)cc(Cl)c3)cccn12	9	x	x	x	x	x
N#CCC(=O)c1sccc1-n1cccc1	-6	9	-1	-5	-11	13
O=C(Nc1ccccc1Cc1ccccc1)c1ccccc1NS(=O)(=O)c1ccc(Cl)s1	13	-10	6	-17	32	3
CNC(=O)C(NC(=O)CNC(=O)c1ccc(Cl)cc1)C(C)(C)C (configuration not stated)	11	-3	1	-23	-4	3
Cc1cc(NC(=O)C2CC(c3ccc(F)cc3)=NO2)n(-c2ccccc2)n1 (configuration not stated)	6	50*	1	-9	8	21
O=c1c2ccccc2nc2c3ccccc3c(NCc3ccccn3)nn12	1	57*	9	-23	x	12
CCOC(=O)N1CCC(NC(=O)CN2C(=O)CSc3nc(C)cc(C)c32)CC1	-8	12	-2	-5	6	x
COc1ccc(NC(=O)/C(Cl)=C(/Cl)S(=O)Cc2ccc(Cl)cc2)cn1 (configuration not stated)	29*	16	11	-17	x	1
CCC/C=C/c1ccc(CN2C(C(C)C)C(=O)N(Cc3cn(CCC4OCCO4)nn3)CCS2(=O)=O)cc1 (configuration not stated)	2	x	x	x	x	12
O=C(CCc1ccccc1)c1ccc2c(c1)OCCCO2	-5	6	0	-79	-3	-1
CCn1c(SCC(=O)Nc2ccc3c(c2)OCCO3)nnc1-c1cccnc1	4	19	2	-11	0	4
COC(=O)Cc1c(C)c2ccc(OCC(=O)N(C)C)cc2oc1=O	-6	51*	0	-21	-2	5
CN(C)c1ccc(C=c2c3ccccc3n3c2cc(-c2ccc(Cl)cc2)[n+]3C)cc1	3	x	219*	-30	x	-18
O=[N+]([O-])c1cc(Cl)ccc1N1CCN(c2ccccc2O)CC1	-7	12	7	-13	6	0
